Screening data: PubChem BioAssay, Broad Institute
Tg IFNy HTS: inhibitors of Toxoplasma gondii growth with IFN-gamma; Toxoplasma gondii growth in IFN-gamma-treated host cells; active compounds read low; AID 1259416; activity change, negative = inhibition, % (no concentration beside the values); 69,000 compounds, 3.8% hits; in the data active means activity change below about -70%, passing the limit was not always enough;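 further: host cells are HeLa cells infected with Toxoplasma gondii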
Large screens that a line does not name were inactive; ! = a repeat was not active. This is one part of a sample in which hits are shown more often than they occur.

O=C(/C=C/c1ccccc1)C1C(=O)NC23CCCCC2C1c1ccccc1O3 (centres undefined)	none
c1ccc(CN2C[C@H]3OCCN(CC4CCCO4)[C@H]3C2)nc1 (some centres undefined)	none
CN1C[C@H](COCc2ccccn2)[C@]2(CCN(C(=O)N(C)C)C2)C1	none
C=CCOC1C2CCC1N(Cc1ccccn1)CCO2 (centres undefined)	Tg IFNy HTS -92
O=C1NC2(CCNCC2)CC1c1ccncc1 (centres undefined)	none
C=CC1(O)CCC2C3CC=C4CC(OC(C)=O)CCC4(C)C3CCC21C (centres undefined)	none
CC(C)N1C2COCC1CN(Cc1nccs1)C2	none
Cc1cccc(CN2C(=O)C[C@H]3[C@H]2CCN3Cc2cccs2)n1	Tg IFNy HTS -92.8
CCn1nc(C)c(CNC(C)Cc2cccc(F)c2)c1C (centres undefined)	none
Cc1ccc2c(c1)Cc1c(C(=O)NN3CCCCC3)nn(-c3ccc(Cl)cc3Cl)c1-2	Tg IFNy HTS -75!
C#C[C@]1(O)C=C[C@H]2[C@@H]3CCC4=CC(=O)CC[C@@H]4[C@H]3CC[C@@]21CC	Tg IFNy HTS -81
CN1CC2(CCN(c3ncnc4nc[nH]c34)CC2)CC1C(=O)O (centres undefined)	none
CC(=O)N1C[C@H]2CN(CC3CC3)C[C@@H]2c2ccccc21	none
O=C(Nc1ccccc1Cl)c1cc2cccnc2n(Cc2ccc(F)cc2)c1=O	none
CCN1C[C@H]2[C@@H](OC)CCN(C(=O)c3ncccn3)[C@H]2C1	none
COc1cc2c3cc1Oc1cc(ccc1O)C[C@@H]1c4c(cc(OC)c(O)c4Oc4ccc(cc4)C[C@H]3N(C)CC2)CCN1C	Tg IFNy HTS -94.2
Cc1cccnc1N1CC2(CCN(Cc3cccnc3)C2)C1	none
CN1CC[C@@]2(C[C@@H](NS(=O)(=O)C3CC3)CCO2)C1	none
CC(=O)O[C@H]1C(=O)[C@@]2(C)C([C@H](OC(=O)c3ccccc3)[C@]3(O)C[C@H](O)C(C)=C1C3(C)C)[C@]1(OC(C)=O)CO[C@@H]1C[C@@H]2O (some centres undefined)	Tg IFNy HTS -74.2
Fc1cccnc1O[C@@H]1CC[C@@H]2[C@@H]1OCCN2CC1CCOCC1	none
CCN(CC)c1ccc(C2NCCc3[nH]cnc32)c(O)c1 (centres undefined)	none
c1ccc(CN2CCO[C@H]3[C@H]2CC[C@H]3OCc2cccnc2)nc1	none
CC(Cc1cnccn1)NCC(=O)Nc1cnccn1 (centres undefined)	none
C/C=C(\C)C(=O)N[C@@H](c1ccccc1)[C@@H](O)C(=O)O[C@H]1C[C@@]2(O)[C@@H](OC(=O)c3ccccc3)[C@@H]3[C@]4(OC(C)=O)CO[C@@H]4C[C@H](O)[C@@]3(C)C(=O)[C@H](OC(C)=O)C(=C1C)C2(C)C	Tg IFNy HTS -89.1
O=C(NCc1c(F)cccc1F)c1cc2cccnc2n(Cc2ccccc2F)c1=O	none
N#CC(C#N)=Cc1ccc(O)c(O)c1	none
COc1ccc(OC)c(/C=C/C(=O)C2C(=O)NC34CCCCC3C2c2ccccc2O4)c1 (centres undefined)	Tg IFNy HTS -74
CN(C)CCN1C(=O)CC[C@@H]2[C@@H]1CCN2Cc1ccccn1	none
Fc1ccc(C(OCCN2CCN(CCCc3ccccc3)CC2)c2ccc(F)cc2)cc1	none
Cn1cc(CN2CC3(CCN(C(=O)c4cccnc4)C3)C2)cn1	none
C[C@@H]1O[C@@H](O[C@@H]2C[C@@H](O)[C@]3(CO)[C@H]4[C@H](O)C[C@]5(C)[C@@H](C6=CC(=O)OC6)CC[C@]5(O)[C@@H]4CC[C@]3(O)C2)[C@H](O)[C@H](O)[C@H]1O	Tg IFNy HTS -81.2
O=C(Nc1cccc(F)c1)c1cc2cccnc2n(Cc2ccc(Cl)cc2)c1=O	none
O=C(Nc1ccccc1C(F)(F)F)c1cc2cccnc2n(Cc2ccccc2)c1=O	none
CN1C(=O)COc2c(C(=O)NC3CN4CCC3CC4)cc(Cl)cc21 (centres undefined)	none
Cc1cccc(CN2CC[C@H]3CO[C@H](CNS(C)(=O)=O)[C@@H]3C2)n1	none
Fc1ccc(C(OCCN2CCCC2)c2ccc(Br)cc2)cc1 (centres undefined)	none
CC(C)(C)c1cc(C=C(C#N)C#N)cc(C(C)(C)C)c1O	Tg IFNy HTS -79.7
Cc1nocc1C(=O)N1CCC2(CC1)COCCN2CCN(C)C	none
c1ccc(CN2C[C@@H]3CN(CC4CC4)C[C@H]3C2)nc1	none
Cc1cnc(N2CCN3C[C@H](OCCN(C)C)C[C@@H]3C2)nc1	none
CCN1CCN(C(=O)Cc2ccc(Nc3ncc(F)c(Nc4ccc(C(=O)Nc5ccccc5Cl)cc4)n3)cc2)CC1	Tg IFNy HTS -72.8
CN1CCc2cc(O)cc3c2[C@H]1Cc1ccc(O)c(O)c1-3	none
CCN1C[C@H]2[C@H](OC)CCN(C(=O)c3cc(C4CC4)on3)[C@H]2C1	none
Cc1nc(CN2C[C@@H]3CN(Cc4c(C)noc4C)C[C@H]3C2=O)cs1	none
CC(C)CCNC(=O)c1cc2cccnc2n(Cc2ccc(F)cc2)c1=O	none
